According to PubChem BioAssay (NCATS):
Inconclusive results are not listed. Active and inactive are the calls of the source. Calls follow the shape of the dose curve; as a rule, active = well fitted inhibition curve with a large enough effect; inconclusive = small, poorly fitted or top-dose-only effect; inactive = flat fitted curve, though single readings scatter.

Key:
Experiment in all cases: qHTS profiling for inhibitors of Plasmodium falciparum proliferation (AID 504749); also: nearly all actives have a fitted effect of over 60% in size
Settings in all cases: P. falciparum in erythrocytes, SYBR Green DNA, 72 h; series mostly up to 28.7 µM
[1] = tested on: CP201
Summary of the method: (§1)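 Three-day growth assay of blood-stage parasites in erythrocytes (0.3% parasitemia, 2.5% hematocrit) at 37 C, 5% CO2, quantified by SYBR Green DNA staining after overnight detergent lysis.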

[2] = tested on: CP203
Summary of the method: as §1

[3] = tested on: CP211
Summary of the method: as §1

[4] = tested on: CP215
Summary of the method: as §1

[5] = tested on: CP217
Summary of the method: as §1

[6] = tested on: CP237
Summary of the method: as §1

[7] = tested on: CP238
Summary of the method: as §1

[8] = tested on: CP247
Summary of the method: as §1

[9] = tested on: CP250
Summary of the method: as §1

[10] = tested on: CP252
Summary of the method: as §1

Measured: Potency

CCCC(=O)O
inactive: all assays above

CC(C)Cc1ccc([C@@H](C)C(=O)NS(C)(=O)=O)cc1
inactive: all assays above

O=C(O)[C@H]1CN(C/C=C/P(=O)(O)O)CCN1
inactive: all assays above

O=C(O)/C=C/C(=O)Nc1ccc(S(=O)(=O)Nc2nccs2)cc1
inactive: all assays above

CC(C)(Oc1ccc(C2CCCc3ccccc32)cc1)C(=O)O (stereo unspecified)
inactive: all assays above

OB(O)O
inactive: all assays above

CC(=O)Nc1c(I)c(C(=O)O)c(I)c(N(C)C(C)=O)c1I
inactive: all assays above

CC1CCC(NC(=O)N(CCCl)N=O)CC1 (stereo unspecified)
inactive: all assays above

O=P(O)(O)OC[C@H]1O[C@](O)(COP(=O)(O)O)[C@@H](O)[C@@H]1O
inactive: all assays above

OC1OC[C@@H](O)[C@H](O)[C@@H]1O (stereo partly specified)
inactive: all assays above

CC(C)CCC[C@@H](C)[C@H]1CC[C@H]2[C@@H]3CC[C@@H]4C[C@H](O)CC[C@]4(C)[C@H]3CC[C@]12C
inactive: all assays above

Nc1nc(=O)n([C@@H]2CS[C@H](CO)O2)cc1F
inactive: all assays above

NC(N)=O
inactive: all assays above

O=C(CCCCCCCCCCCCC1CCCC1)Nc1ccc(S(=O)(=O)c2ccc(NC(=O)CCCCCCCCCCCCC3CCCC3)cc2)cc1
inactive: all assays above

FC(F)(F)C(F)(F)C(F)(F)C(F)(F)C(F)(F)C(F)(F)F
inactive: all assays above

CN[C@@H]1[C@H](O[C@H]2[C@H](O[C@H]3[C@H](O)[C@@H](O)[C@H](N=C(N)N)[C@@H](O)[C@@H]3N=C(N)N)O[C@@H](C)[C@]2(O)C=O)O[C@@H](CO)[C@H](O)[C@H]1O
inactive: all assays above

O=C1c2ccccc2C(=O)C1c1ccc(Cl)cc1
inactive: all assays above

O=C(O)C1=C(CSc2nnnn2CS(=O)(=O)O)CS[C@@H]2[C@H](NC(=O)[C@H](O)c3ccccc3)C(=O)N12
inactive: all assays above

OC[C@H]1O[C@@H]2O[C@H]3[C@H](O)[C@@H](O)[C@@H](O[C@H]4[C@H](O)[C@@H](O)[C@@H](O[C@H]5[C@H](O)[C@@H](O)[C@@H](O[C@H]6[C@H](O)[C@@H](O)[C@@H](O[C@H]7[C@H](O)[C@@H](O)[C@@H](O[C@H]1[C@H](O)[C@H]2O)O[C@@H]7CO)O[C@@H]6CO)O[C@@H]5CO)O[C@@H]4CO)O[C@@H]3CO
inactive: all assays above

O=C(O)COc1ccc(CCNS(=O)(=O)c2ccccc2)s1
inactive: all assays above

CCc1ncnc2cc(OC)c(OC)cc12
inactive: all assays above

CCCCC(CC)CCC(CC(C)C)OS(=O)(=O)O (stereo unspecified)
inactive: all assays above

O=C(O)c1cc(N=Nc2ccc(O)c(C(=O)O)c2)ccc1O
inactive: all assays above

C(=C\c1ccncc1)/c1ccccc1
inactive: all assays above

C=CCCCCCCCCC(=O)OC
inactive: all assays above

CC(C)(C)CC(C)(C)c1ccc(OCCO)cc1
inactive: all assays above

CCOc1ccc(S(=O)(=O)O)c2cccnc12
inactive: all assays above

CCSc1ccc2c(c1)N(CCCN1CCN(C)CC1)c1ccccc1S2
inactive: all assays above

C=CC(C)(O)CC/C=C(\C)CCC=C(C)C (stereo unspecified)
inactive: all assays above

CC(C)c1nc(N(C)S(C)(=O)=O)nc(-c2ccc(F)cc2)c1/C=C/C(O)CC(O)CC(=O)O (stereo unspecified)
inactive: all assays above

NC(=O)[C@@H]1CCCN1C(=O)[C@H](Cc1cnc[nH]1)NC(=O)[C@@H]1CCC(=O)N1
inactive: all assays above

CCCCCCCCCCCCCCCCCC(=O)OC[C@@H](O)[C@H]1OC[C@H](O)[C@H]1O
inactive: all assays above

Oc1ccc(Cl)c2c1CCC2
inactive: all assays above

[O]=[Bi][O][Bi]=[O]
inactive: all assays above

c1ccc2ccccc2c1
inactive: all assays above

CN(C)CCOc1ccc(/C(=C(/CCCl)c2ccccc2)c2ccccc2)cc1
inactive: all assays above

Cc1nc(NS(=O)(=O)c2ccc(N)cc2)nc(C)c1Br
inactive: all assays above

Cc1ncc(C[n+]2csc(CCOP(=O)(O)O)c2C)c(N)n1
not listed: [9]
inactive: all other assays above

C[C@@](Cc1ccc(O)c(O)c1)(NN)C(=O)O
not listed: [6]
inactive: all other assays above

CC1=C(/C=C/C(C)=C/C=C/C(C)=C/C(=O)Oc2c(C)c(C)c3c(c2C)CC[C@@](C)(CCC[C@H](C)CCC[C@H](C)CCCC(C)C)O3)C(C)(C)CCC1
inactive: all assays above

CC(=O)N=c1sc(S(N)(=O)=O)nn1C
inactive: all assays above

CC(C)OC(=O)Nc1ccc2nc(-c3cscn3)[nH]c2c1
not listed: [8]
inactive: all other assays above

CC(C)CCCCCCc1ccc(O)cc1
not listed: [8]
inactive: all other assays above
